These results are taken from PMC7819943, “Rice protein-binding microarrays: a tool to detect cis-acting elements near promoter regions in rice”.

In all, about 39,000 sequences were measured (“fluorescence intensity (a.u.)”: median about 4,300, highest 2% from about 39,000 on). This excerpt belongs to a sample that is enriched for the highest values.

The target in the assay is T1, OsSMF1 (Oryza sativa, UniProt Q6ZLB0 1-436).
T1 sequence: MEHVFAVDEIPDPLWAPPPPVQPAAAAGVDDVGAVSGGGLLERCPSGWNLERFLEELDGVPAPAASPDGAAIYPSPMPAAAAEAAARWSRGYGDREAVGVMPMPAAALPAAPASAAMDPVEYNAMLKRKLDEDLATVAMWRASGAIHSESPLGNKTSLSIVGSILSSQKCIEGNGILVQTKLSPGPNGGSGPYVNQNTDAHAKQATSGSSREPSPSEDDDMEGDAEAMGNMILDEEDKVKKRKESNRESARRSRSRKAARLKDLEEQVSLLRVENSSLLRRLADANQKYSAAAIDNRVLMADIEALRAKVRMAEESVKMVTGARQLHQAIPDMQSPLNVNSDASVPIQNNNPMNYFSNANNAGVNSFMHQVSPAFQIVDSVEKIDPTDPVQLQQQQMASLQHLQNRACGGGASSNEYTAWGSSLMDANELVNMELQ
Description: protein-binding microarray (RPBM); PBS, 2% BSA, 51.3 ng/ul salmon testes DNA, 50 uM zinc acetate, 200 nM TF, 25 C, 1 h; high values mean tight binding. To be noted: protein: recombinant; tags: N-terminal polyhistidine and DsRed monomer fusion (pET32a); chain copies: 2; label: CyDye5-dUTP incorporated in the synthesized complementary strand; 3' TTTTT single-stranded linker to array surface; dsDNA, one strand shown. In a few lines:
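Binding signal is defined as the fluorescence intensity of each feature in arbitrary units, read on an Axon 4000B scanner. Transcription factors with N-terminal polyhistidine and DsRed fusions came from E. coli BL21-CodonPlus and were purified on Ni–NTA. They were incubated at 200 nM for 1 h at 25 °C on a custom Agilent array that had been made double-stranded with Cy5-dUTP, with 50 µM zinc acetate present, and the array was washed.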
Take “TTGTTGAACTATAGGGTAGATGTGATATGTAAGAATTGCCCGGAGTCACCTAGTGCAG”: the binding signal was 3280 fluorescence intensity (a.u.).
With “AATAAGTGCAGTTGTGGGAATCCGTGTTGAACGTTTGACCCGGAGTCACCTAGTGCAG”, the binding signal was 14300 fluorescence intensity (a.u.).
“CGGCCCACCCACCAACCACCACCACCACCACCACACCCGCCGGAGTCACCTAGTGCAG”: the binding signal is 3740 fluorescence intensity (a.u.).
In the case of “AAGCCTAAAACCTCCCCATCCACGTCACCCATCCTCCTCCCGGAGTCACCTAGTGCAG”, the binding signal is 22300 fluorescence intensity (a.u.).
Consider “GCGTGGAGTGGAGAGTGGAGAGGCATGGGAGGCATGGCAGCGGAGTCACCTAGTGCAG”, for which the binding signal is 42900 fluorescence intensity (a.u.).
The figure for “GTCACCGAAGGCGATTAAGGGACAAGCTATAGCTGATTTTCGGAGTCACCTAGTGCAG” is 46100 fluorescence intensity (a.u.).
As to “CGCGCTGTCTGCACCGCCGCCGCCGCCGCCGGCGGAACCCCGGAGTCACCTAGTGCAG”, the binding signal was 25200 fluorescence intensity (a.u.).
“ATGAATGACCCTGCGACAACAAACCACATCATATCATGCGCGGAGTCACCTAGTGCAG”: the binding signal is 3740 fluorescence intensity (a.u.).
As to “TCTGGTCTTTCCGCGTGTCGACGACCACGGTGGCGGTGCACGGAGTCACCTAGTGCAG”, the binding signal is 3540 fluorescence intensity (a.u.).
As for “GTAACGTACGACCGTTGTCATCGTAGACGCTTCCCGGATTCGGAGTCACCTAGTGCAG”, the binding signal is 45700 fluorescence intensity (a.u.).
Take “CCGTCGCCGGCGGCGGATCGGCCCCACATCACCTCGGCCTCGGAGTCACCTAGTGCAG”: the binding signal was 3250 fluorescence intensity (a.u.).
As for “TCAGGTGAAATCTGCTTCAGCCATATTCATTGGTAATCAGCGGAGTCACCTAGTGCAG”, the binding signal was 3600 fluorescence intensity (a.u.).
For the sequence “TTTCTAATTCGTCATTCACCTCTCTCCTCCATCTCTACCCCGGAGTCACCTAGTGCAG”, the binding signal was 3520 fluorescence intensity (a.u.).
“TTGTCGCAGGTTGCTGACTGTTCCTCGAGGGAGTTCTCGGCGGAGTCACCTAGTGCAG”: the binding signal is 6980 fluorescence intensity (a.u.).
For “ACGCGCGGGCGTGGCTGACGTGGCCCGGAGAAGGCGGAGGCGGAGTCACCTAGTGCAG”, the binding signal was 5770 fluorescence intensity (a.u.).
“CCTCCGACATCTCCAGCCAATTCCAGCTCAGCTCTCGCCGCGGAGTCACCTAGTGCAG”: the binding signal is 4150 fluorescence intensity (a.u.).
“CCAGGTCACATTCACATCTCTCTTTACCAAAGCTAAGCCACGGAGTCACCTAGTGCAG”: the binding signal is 48100 fluorescence intensity (a.u.).
On to “TTATATATCCCTGATAGCTGATTAGTTGGCACATCAGCATCGGAGTCACCTAGTGCAG”, for which the binding signal is 3210 fluorescence intensity (a.u.).
Consider “AAACACGCGGCATGGCGTGCCGCGATGCAGTCGGAGATGGCGGAGTCACCTAGTGCAG”, for which the binding signal was 48600 fluorescence intensity (a.u.).
As for “AAAACACAGGAATGGTCGTTTGATTGGAGCGCAGGAGAAACGGAGTCACCTAGTGCAG”, the binding signal is 64900 fluorescence intensity (a.u.).
Consider “ACTTATGATATGAAACGGAGAGAGTAGTAGATAAGATTTTCGGAGTCACCTAGTGCAG”, for which the binding signal is 28400 fluorescence intensity (a.u.).
“TGCGCCGTCTGCGTCAGCGTGCCTCGTCGCAGTCGCAGGCCGGAGTCACCTAGTGCAG”: the binding signal was 6400 fluorescence intensity (a.u.).
“ATTTCATCCTTATTAGGGCCTATTTGGAGCATTGGCAGGGCGGAGTCACCTAGTGCAG”: the binding signal is 3750 fluorescence intensity (a.u.).
Consider “GGCTAGCCAGCGACCGACCGGCGGCCACCGTGGCGGGATTCGGAGTCACCTAGTGCAG”, for which the binding signal is 4850 fluorescence intensity (a.u.).
Turning to “ATGGGCCATGGCCCATCCGTGCCACGTGTCGCATGCTCCTCGGAGTCACCTAGTGCAG”, the binding signal was 27900 fluorescence intensity (a.u.).
The figure for “TTACACGTTAAGAAAGTGCTAAGTAAACAAGACTGCCTGACGGAGTCACCTAGTGCAG” is 17700 fluorescence intensity (a.u.); for “AAAAGATTCGTCTCGCAATTTACACGTAACCTGTGTAATTCGGAGTCACCTAGTGCAG” it is 7350 fluorescence intensity (a.u.); for “AATTAATCCATTATTAACAAATGTTTACTGTAGCATCACACGGAGTCACCTAGTGCAG” it is 51600 fluorescence intensity (a.u.).
On to “GTAATTACAGCTCATGATTTTCTCTCTCTCTCTCTCTCTACGGAGTCACCTAGTGCAG”, for which the binding signal is 19500 fluorescence intensity (a.u.).
Take “TGGATTTTGCACCGATCGCACCACGTCTCCGTCTGTTTGCCGGAGTCACCTAGTGCAG”: the binding signal was 4240 fluorescence intensity (a.u.).
Turning to “CTCTCAAAATATTCGGATGTAATTTTAGTCGCACAAACATCGGAGTCACCTAGTGCAG”, the binding signal is 39200 fluorescence intensity (a.u.).
The figure for “TATGGGGCCGTGATATTCAATGTGATGTGCATACAGCATGCGGAGTCACCTAGTGCAG” is 3720 fluorescence intensity (a.u.).
For the sequence “GGCAACAACGGCCTCCACCGCCATCACTCCGGCACCCTCACGGAGTCACCTAGTGCAG”, the binding signal is 52200 fluorescence intensity (a.u.).
Take “TTTAGTAGTTTGAAAAGCATACGCGCGGAAACCGAGCAAGCGGAGTCACCTAGTGCAG”: the binding signal is 3190 fluorescence intensity (a.u.).
Regarding “GACATGTAGGACCCACGTGAGTCAATGACACGTGGGTCAGCGGAGTCACCTAGTGCAG”, the binding signal was 23800 fluorescence intensity (a.u.).
“ACGGCATCGATCGATCGCGGGCGACGTGGCTGAGTGGCGGCGGAGTCACCTAGTGCAG”: the binding signal is 6420 fluorescence intensity (a.u.).
Turning to “AAATAATGTGGCCGGACGGGCGGTAGGGTCCTGGCAGCAGCGGAGTCACCTAGTGCAG”, the binding signal was 28000 fluorescence intensity (a.u.).
As for “TCAATCTGGCGGGGTTTATTTGTGACCCTCGATCGGTCAACGGAGTCACCTAGTGCAG”, the binding signal was 4060 fluorescence intensity (a.u.).
Take “GAGTATTTGGCATGGTTGTAGCGTTGGTGACCTGAGTCATCGGAGTCACCTAGTGCAG”: the binding signal is 7270 fluorescence intensity (a.u.).
For “CATCACACCCACTTGTCCGCACACAAGAAGAGACCAGCTACGGAGTCACCTAGTGCAG”, the binding signal is 50600 fluorescence intensity (a.u.).
Under “TTACAAACAACGCCTTGCATGATTGCATCATCGCCCTAAACGGAGTCACCTAGTGCAG” stands 4300 fluorescence intensity (a.u.); under “TCACGCGTAGCTTCGCCGCTACGTGGCCTCGCGCACGTTACGGAGTCACCTAGTGCAG”, 5500 fluorescence intensity (a.u.).
Under “ATCGAATGATCTAACGGCTCACACACTCCCACGCACTTTGCGGAGTCACCTAGTGCAG” stands 3290 fluorescence intensity (a.u.).
“ATCTCCATCTGGCGAGCAGAGGCCGGGGAGGGAGGGGCGCCGGAGTCACCTAGTGCAG”: the binding signal is 3870 fluorescence intensity (a.u.).
